The record followed here is ChEMBL document CHEMBL1961873, “Compounds: GSK PKIS; Assays: Nanosyn kinase panel” (2012).
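Also: values are mean inhibition figures reported as part of the GSK PKIS dataset.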

This assay deals with Casein kinase I isoform gamma-2 (Homo sapiens) (UniProt P78368). As to conditions: at 0.1 µM.
Sequence of Casein kinase I isoform gamma-2 (Homo sapiens) (P78368 whole entry, looked up, canonical isoform): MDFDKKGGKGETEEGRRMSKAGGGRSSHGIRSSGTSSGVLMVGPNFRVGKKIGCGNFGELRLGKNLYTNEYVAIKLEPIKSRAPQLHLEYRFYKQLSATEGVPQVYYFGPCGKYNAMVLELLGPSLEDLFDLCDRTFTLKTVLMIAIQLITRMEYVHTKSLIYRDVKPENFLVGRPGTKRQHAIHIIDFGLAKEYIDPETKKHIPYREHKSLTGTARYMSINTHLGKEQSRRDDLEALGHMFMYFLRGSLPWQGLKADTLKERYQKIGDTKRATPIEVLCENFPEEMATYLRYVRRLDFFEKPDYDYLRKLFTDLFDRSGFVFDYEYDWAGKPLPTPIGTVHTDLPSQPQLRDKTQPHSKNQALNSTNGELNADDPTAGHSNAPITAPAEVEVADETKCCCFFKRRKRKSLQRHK
For `Fc1ccc(-c2ncn(C3CCNCC3)c2-c2ccnc(Oc3ccccc3)n2)cc1`, the inhibition is -1.96%.

On to `NS(=O)(=O)c1ccc(-c2ccc3c(NC(=O)C4CC4)n[nH]c3c2)cc1`, for which the inhibition was 1%.

Take `Cc1cc(-c2ccco2)cc(C)c1/C=C/c1cncc(-c2nn[nH]n2)c1`: the inhibition was determined as 0.62%.

With `CCn1c(-c2nonc2N)nc2c(C#CC(C)(C)O)ncc(OCC3CCNCC3)c21`, the inhibition is -1.19%.

With `NS(=O)(=O)c1ccc(N/C=C2\C(=O)Nc3ccc4ncsc4c32)cc1`, the inhibition came out at 2.65%.

With `Nc1nonc1-c1nc2cnccc2n1C1CCCCC1`, the inhibition is -2.61%.

With `CCn1c(-c2nonc2N)nc2c(C#CCN)ncc(OCCCN)c21`, the inhibition was -0.29%.

As for `COc1cccc(-n2ncc3c(N/N=C/c4ccncc4)ncnc32)c1`, the inhibition is 3.26%.

Regarding `CCn1c(-c2nonc2N)nc2c(C#CC(C)(C)O)ncc(OC[C@@H]3CCCN3)c21`, the inhibition was found to be 1.05%.

Regarding `COc1cccc(COc2cc(-n3cnc4ccccc43)sc2C(N)=O)c1`, the inhibition was 2.02%.

Take `COc1cc(C=NNc2ncnc3c2cnn3Cc2ccccc2)ccc1O`: the inhibition is -2.95%.

Take `CCn1c(-c2nonc2N)nc2c(C#CC(C)(C)O)nc(O[C@@H](CN)c3ccccc3)cc21`: the inhibition is -0.78%.

`NC(=O)c1sc(-n2cnc3cc(C(F)(F)F)ccc32)cc1OCc1ccccc1Br`: the inhibition was 0.61%.

By inhibition is commonly meant the change of the read-out against control, counted positive when it falls.
